Out of some 370,000 compounds screened, about 3,700 (1%) were called active. The sample holds actives, similar compounds and a random draw of the others, so the mix is not that of the screen.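 Rule for the calls: active = activation above the mean over all tested compounds plus 3 SD (cut at about 0.9% in these data); inactive = the rest.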
Tested on: Nuclear hormone receptor DAF-12 (Strongyloides stercoralis)
Test: ssDAF-12 driven luciferase reporter activation – cell-based, luminescence, HEK293, GRIP1 co-expression, lit1-tk-luc, primary screen (AID 652126);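 note: 0% = DMSO-only wells and 100% = 3 µM delta7-dafachronic acid wells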
Conditions: HEK293 ssDAF-12/GRIP1 lit1-tk-luc reporter, at 6.8 µM, hits give high values, % of 3 µM dafachronic acid response

| SMILES | activation |
| --- | --- |
| Oc1cc2c(cc1O)CN(C(=S)NCCc1ccc(Cl)cc1)CCC2 | -1.68% (inactive) |
| COC(=O)Cc1cc(=O)oc2c(C)c(O)ccc12 | -1% (inactive) |
| C=CCN1C(=O)[C@H](CC(=O)N2CCN(C(=O)OCC)CC2)[C@@]2(C(=O)OCC)CCCC=C12 | -0.45% (inactive) |
| COc1ccnc(C(=O)N2CCC(Oc3cccnc3)CC2)c1 | -1.55% (inactive) |
| CCS(=O)(=O)c1cc([N+](=O)[O-])c(Sc2ccccc2N)s1 | 0.94% (active) |
| O=C(c1c[nH]c2ccccc12)N1CCC(Oc2cccnc2)CC1 | -1.03% (inactive) |
| Cc1cc(NS(=O)(=O)c2ccc(NC(=O)CSc3nnc(-c4ccc(C(C)(C)C)cc4)n3Cc3ccco3)cc2)nc(C)n1 | -1.29% (inactive) |
| COc1cccc(/C=C/C(=O)Nc2ccc3c(c2)OCCO3)c1 | -0.84% (inactive) |
| O=C(NCCCNC(=O)c1ccccc1Cl)c1cnccn1 | -0.77% (inactive) |
| O=C(c1cc(-c2ccc(O)cc2)on1)N1CCOCC1 | 1.22% (active) |
| CCCCOCCCNC(=O)C[C@H]1C[C@@]2(C(=O)OC)C(=C[C@H](COCc3ccccc3)O[C@@H]2C)N(Cc2cccc3ccccc23)C1=O | -1.25% (inactive) |
| Cc1ccccc1CSc1nnc(Cn2c(=O)sc3ccccc32)n1C | -1.22% (inactive) |
| COc1ccc(C2=Nc3cc(C)ccc3OC2)cc1 | 1.43% (active) |
| CN(Cc1nc2ccccc2s1)C(=O)c1ccc(F)cc1 | 1.11% (active) |
| O=C(O)C1C2C=CC(O2)C1C(=O)Nc1ccccn1 (stereo unspecified) | -1.12% (inactive) |
| O=C(NC1CCC1)c1ccc(C#CC2CC2)cn1 | 0.89% (inactive) |
| CCOC(=O)[C@]12CCCC=C1N(Cc1ccc(OC)cc1)C(=O)[C@@H]2CC(=O)NCc1cccs1 | -1.35% (inactive) |
| O=C(Nc1nc2ccc(Cl)cc2s1)c1cc(-c2ccc(Cl)cc2)nc2ccccc12 | 0.48% (inactive) |
| O=C(NC1CCCCN(Cc2ccc(Cl)cc2)C1=O)c1ccc(Br)cc1 (stereo unspecified) | -1.36% (inactive) |

| SMILES | activation |
| --- | --- |
| Cc1ccc(C)c(NC(=O)CCS(=O)(=O)c2ccccc2)c1 | -0.72% (inactive) |
| CCCCCCN1CCS(=O)(=O)N(Cc2ccc(C(F)(F)F)cc2)C(C(=O)OC)C1 (stereo unspecified) | -0.61% (inactive) |
| O=C(CN1CCC(NC(=O)NCc2ccccc2)CC1)Nc1ccc2c(c1)OCCO2 | -1.37% (inactive) |
| CC(C)CNC(=O)OCc1cn(Cc2ccc(F)cc2)nn1 | -0.96% (inactive) |
| COc1ccc(-c2cc(-c3nnc(SCC(=O)Nc4cccc5ccccc45)n3N)[nH]n2)cc1 | -1.73% (inactive) |
| CCC(=O)OCCCN1C(=O)CCC12CCC(c1ccccc1)CC2 (stereo unspecified) | -0.68% (inactive) |
| CC1CCN(c2ccc(S(=O)(=O)Nc3cc(C(=O)O)cc(C(=O)O)c3)cc2[N+](=O)[O-])CC1 | -1.44% (inactive) |
| Nn1c(SCC(=O)Nc2cccc3ccccc23)nnc1-c1cc(-c2ccc(F)cc2)n[nH]1 | -1.45% (inactive) |
| COc1ccc(-n2c(COc3ccccc3)nnc2SCC(=O)Nc2ccc3c(c2)OCO3)cc1 | -1.47% (inactive) |
| O=C(Nc1ccccc1)Nc1nc2ccccc2s1 | 2.17% (active) |
| CCCS(=O)(=O)Nc1c(C(=O)O)[nH]c2ccccc12 | 0.51% (inactive) |
| COC(=O)C[C@@H]1CC[C@H]2[C@@H](COc3ccc(NS(=O)(=O)CC(F)(F)F)cc3C(=O)N2C)O1 | -1.22% (inactive) |
| COc1ccnc(NC(=S)N2CCN(c3ncc(C(F)(F)F)cc3Cl)CC2)c1 | -1.56% (inactive) |
| O=C1CC[C@@]23CCCN2C(=O)CCC[C@H]3[C@H]1Cc1ccccc1 | -1.31% (inactive) |
| C=C(C)C1CC23C(=O)C4(C(=O)c5ccccc5)C[C@@]5(C)CCC(CC2C1(C)C)(C4=O)C35OC (stereo partly specified) | -1.03% (inactive) |
| CC(C)(COC(=O)Nc1ccccc1)COC(=O)Nc1ccccc1 | -0.77% (inactive) |
| Cc1cccc(C(=O)N2CCc3c([nH]c4ccccc34)C2CC(C)C)n1 (stereo unspecified) | 1.53% (active) |
| CCn1c(SCC(=O)Nc2nccs2)nnc1-c1ccco1 | -1.06% (inactive) |
| O=C(CN1C(=O)NC2(CCCCC2)C1=O)NCCC1=CCCCC1 | -1.49% (inactive) |

| SMILES | activation |
| --- | --- |
| CC(=O)Nc1ccc(NC(=O)COc2ccccc2C(=O)Nc2cccc(Cl)c2Cl)cc1 | 1.78% (active) |
| COc1ccc(C(=O)c2c3ccc([N+](=O)[O-])cc3[n+]([O-])n2CCCN)cc1 | -1.18% (inactive) |
| Nn1c(SCC(=O)N2c3ccccc3Sc3ccccc32)nnc1-c1n[nH]c2c1CCC2 | -1.79% (inactive) |
| N#CCC[C@H]1CC[C@]2(CCCN(Cc3ccc(Cl)cc3)C2)O1 | -1.32% (inactive) |
| O=C(Nc1cc(Cl)cc(Cl)c1)OCCN1CCCC12CCC(c1ccccc1)CC2 (stereo unspecified) | -1.99% (inactive) |
| CC(C)(O)C#Cc1ccc(C(=O)N2CCC(C(N)=O)(N3CCCCC3)CC2)cc1 | 1.03% (active) |
| CN(C)c1nc(N)nc(CSc2ccccn2)n1 | -1.25% (inactive) |
| O=C(Nc1ccc2c(c1)OCCO2)C1c2ccccc2OCC(=O)N1Cc1ccccn1 (stereo unspecified) | -0.32% (inactive) |
| CCOC(=O)c1c(NC(=S)SC)sc(C(=O)N2CCc3ccccc3C2)c1C | -0.64% (inactive) |
| O=[N+]([O-])c1ccc2oc(-c3cccc(O)c3)nc2c1 | 3.74% (active) |
| COc1ccc(Cn2cc(COC(=O)N(C)Cc3ccccc3)nn2)cc1 | -1.12% (inactive) |
| O=C(Cn1nc(C(F)(F)F)c2c1CCC2)NCc1ccc(F)cc1 | -0.8% (inactive) |
| CC(CCN1CCC(C(O)(c2ccccc2)c2ccccc2)CC1)Oc1ccc(C(F)(F)F)cc1 (stereo unspecified) | -0.69% (inactive) |
| O=C(Nc1ccccc1F)c1ccc2c(c1)OCO2 | 1.22% (active) |
| COC1=C[C@H](C(=O)NCCNC(C)=O)[C@H](C)[C@@H](c2ccccc2)CC1=O | -1.26% (inactive) |
| O=C(O)c1cccc(N=NN2CCCCCC2)c1 | 1.23% (active) |
| COC(=O)c1sccc1NC(=O)c1ccc(Cl)cc1 | 0.94% (active) |
| O=C(CCS(=O)(=O)c1ccccc1)Nc1ccc(Cl)c(Cl)c1 | -1.34% (inactive) |

— PubChem BioAssay AID652126 (The Scripps Research Institute Molecular Screening Center, 2013)
